High-throughput results: PubChem BioAssay, National Center for Advancing Translational Sciences (NCATS)
Most compounds without a hit are left out; they make up all but 2.4% or so of the library.
D2 PAM-1: positive allosteric modulators of human D2 dopamine receptor | P14416 | HEK293 T-REx D2, calcium flux, EC20 dopamine potentiation | potentiation, % at 10 µM | 0.34% of 340,000 active | AID 485347;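 active means potentiation over 3 SD above the plate norm, cut at about 30% in these data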; further: 0% is about no effect
Target sequence (P14416 whole entry, looked up): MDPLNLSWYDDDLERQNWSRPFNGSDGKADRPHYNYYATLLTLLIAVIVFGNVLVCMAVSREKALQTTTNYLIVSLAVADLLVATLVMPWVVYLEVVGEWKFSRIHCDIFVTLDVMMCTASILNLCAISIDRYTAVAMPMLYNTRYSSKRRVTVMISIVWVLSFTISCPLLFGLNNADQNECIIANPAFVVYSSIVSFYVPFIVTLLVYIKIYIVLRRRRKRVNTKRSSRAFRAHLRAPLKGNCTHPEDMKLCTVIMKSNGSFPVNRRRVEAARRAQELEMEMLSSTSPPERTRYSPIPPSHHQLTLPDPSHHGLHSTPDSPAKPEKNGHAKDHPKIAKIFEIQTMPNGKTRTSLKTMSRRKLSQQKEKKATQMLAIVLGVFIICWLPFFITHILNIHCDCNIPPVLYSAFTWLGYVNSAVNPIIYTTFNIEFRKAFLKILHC
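Primary screen. Calcium kinetics in induced HEK293 T-REx D2 cells: compound pre-addition 180 s, EC20 dopamine, 180 s more.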
D2 ag-1: activates the human D2 dopamine receptor | activation, % (test concentration not listed) | DiscoveRx PathHunter D2 beta-arrestin, luminescence, 90 min; 100% = 57 uM dopamine signal | 0.084% of 360,000 active; in the data active means activation above about 40%; inconclusive means between about 15% and that limit
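DiscoveRx PathHunter D2 beta-arrestin cells (2,100/well) attached overnight, then compound-stimulated 90 min at 37 C in HBSS/10 mM HEPES/0.1% Tween-20 buffer; beta-galactosidase complementation read by luminescence after 1 h at ambient temperature. Dopamine 57 uM final (EC100) as control.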
D2 PAM-2: human D2 receptor positive allosteric modulation; 0.23% of 360,000 active; DiscoveRx D2 beta-arrestin cells, luminescence, 90 min; 100% = 57 uM dopamine signal; potentiation, % (no concentration beside the values); AID 624464; in the data active means potentiation above about 50%; inconclusive means mostly about 30% to 49%
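PathHunter D2 cells, attached overnight at 37 deg C, received compound in DMSO plus dopamine at EC20 (50 nM final) for 90 min at 37 deg C. Beta-arrestin recruitment was read as luminescence after 1 h with detection reagent at ambient temperature.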
D2 ag-2: D2 dopamine receptor (human) agonism; activation, % at 2 µM; P14416; HEK293 T-REx D2 cells, calcium flux agonist mode; 0.53% of 340,000 active;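 active means activation over 3 SD above normal in the single-dose calcium agonist read, cut at about 30% in these data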; further: 0% is about no effect
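Agonism scored from kinetic calcium signal (1 read/sec, 180 s) following compound pin transfer, after a 10 s baseline. Cells: HEK293 Trex line expressing inducible D2 receptor coupled to calcium, dye-loaded after overnight culture at 30 C.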
D2 antagonist: antagonists of human D2 dopamine receptor. P14416. inhibition, % at 10 µM. HEK293 TREx D2 cells, calcium flux, dopamine EC80. 2% of 340,000 active. AID 485344; in the data active means inhibition above about 30%; inactive means below that, where a call was filed; further: 0% is about no effect
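Calcium mobilization kinetics were recorded at 1 s intervals in tetracycline-induced HEK293 T-REx D2 cells, first for 180 s after compound addition and then 180 s after EC80 dopamine.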
* marks the source's active call; other numbers are inactive results; ? = inconclusive; · = no result given.

SMILES	D2 PAM-1	D2 ag-1	D2 PAM-2	D2 ag-2	D2 antagonist
COc1ccc(C2=NN(C(=O)CSc3nc(=O)n4cccc(C)c4n3)C(c3ccc(C)cc3)C2)cc1 (stereo not drawn)	0	-3	-22	1	34*
Cc1cc2cc(CNC(=S)NCc3ccccc3)ccc2n1C	16	2	-3	1	45*
CCCCOC(=O)c1ccc(Nc2nc3ccc(C)cc3n3cnnc23)cc1	-2	·	·	0	·
CCC(NC(=O)C1CCC1)c1ccc(C)cc1 (stereo not drawn)	-9	-2	-8	1	37*
Cc1ccc(C(=O)COC(=O)c2cccc(NC(=O)c3ccc([N+](=O)[O-])cc3[N+](=O)[O-])c2)cc1	6	?	122*	0	11
COc1ccc(C(=O)c2ccc(N3CCN(C4CC(=O)NC4=O)CC3)cc2)cc1F (stereo not drawn)	3	-1	14	0	34*
CCN(CC)CCn1c(NS(=O)(=O)c2ccc(C)cc2)nc2ccccc21	-19	-2	-40	0	51*
CCN1C(=O)CSc2ccc(C(=O)NCc3ccccc3)cc21	-14	2	-31	0	-21
CC(C)C(=O)N1CCC1(C)C(=O)NCc1ccc(C(C)(C)C)cc1 (stereo not drawn)	·	-7	-10	·	·
CC1=C(C(=O)Nc2cccc(C(F)(F)F)c2)C2(CCN(C(C)C)CC2)OC1=O	-6	·	·	0	·
OC(COCc1cccs1)CN1CCN(c2ccccc2Cl)CC1 (stereo not drawn)	-24	3	-31	·	·
COc1cccc(Cn2cccc(NC(=O)NC3CCCCC3)c2=O)c1	31*	0	-7	0	29
O=C(NC1CC2CCCC(C1)N2Cc1ccc(F)cc1)c1ccc(F)cc1 (stereo not drawn)	-22	-9	-75	1	75*
CC(C)NC(=O)N1[C@H](c2cccs2)[C@@H](C)C(=O)[C@@H](C)[C@@H]1c1cccs1	8	·	·	1	·
Clc1ccc(-c2ccc(/C=N/Nc3nncc(-c4ccccc4)n3)o2)cc1	-3	-3	-7	0	-6
COc1ccc(NC(=O)CCn2c(=S)[nH]c3ccccc3c2=O)cc1Cl	·	-2	-7	·	·
COc1ccccc1CNS(=O)(=O)c1c(C(=O)N2CCCC2)c(C)n(C)c1C	-7	-1	-23	1	-25
CCn1cnc2cc(NC(=O)c3ccc(C)cc3)ccc21	4	3	-6	1	32*
COc1ccc(-n2c(SCC(=O)N3CCOCC3)nc(O)c(Cc3ccccc3)c2=O)cc1	-3	-3	-10	1	43*
Oc1ccc(/C=N/N2CCCCC2)cc1O	-3	44*	-11	·	·
Cc1cc(Nc2cccc([N+](=O)[O-])c2)n2c(nc3ccccc32)c1C#N	8	-1	16	4	35*
COc1ccccc1OCCC(=O)OCC(=O)Nc1ccc(Br)cc1	-24	-4	-9	0	91*
CCOC(=O)N1CCN(C(=O)Nc2ccc3oc(C)nc3c2)CC1	·	7	?	1	44*
Brc1ccccc1OCCCCCN1CCCC1	-22	·	·	-1	-24
CC1CCCN(C(=O)Cc2cccc3ccccc23)C1 (stereo not drawn)	12	-1	-9	0	9
SMILES	D2 PAM-1	D2 ag-1	D2 PAM-2	D2 ag-2	D2 antagonist
CCNC(=O)c1ccccc1SCC(=O)Nc1ccc(F)cc1	35*	-3	-7	0	23
OC(c1ccc(F)c(F)c1)c1nc(-c2csc3ccccc23)cs1 (stereo not drawn)	·	-3	-15	·	·
Cn1c(SCc2nc3ccccc3c(=O)[nH]2)nc2ccccc21	0	-3	-11	0	8
Cc1ccnn1CC(=O)N/N=C/c1cn[nH]c1-c1ccccc1	1	-3	0	0	44*
Cc1ccc(NC(=O)C2(S(=O)(=O)c3ccc(Cl)cc3)CC2)c(Br)c1	20	-5	-4	-1	-10
O=C1N[C@@H](Cc2ccccc2)[C@@H](c2ccco2)O1	14	-1	2	-1	32*
CN1CCC(=C2c3ccccc3CC(=O)c3sccc32)CC1	10	-3	-27	2	8
CC(C)Oc1ccc(C2c3c(oc4ccccc4c3=O)C(=O)N2CCCN2CCOCC2)cc1 (stereo not drawn)	16	2	-10	-1	19
CN(C)c1ccc(CNC(=O)Cn2ccc3cc(S(=O)(=O)N4CCCCCC4)ccc32)cc1	5	·	·	0	·
CCc1cccc(NC(=O)c2cnc(SC)nc2-c2ccccc2)c1	5	·	·	-1	·
Cc1c(Br)c([N+](=O)[O-])nn1C(C)C(=O)Nc1ccc2c(c1)OCO2 (stereo not drawn)	4	-2	-13	0	40*
Cc1cc(C)cc(CC(=O)N2CCC2(C)C(=O)NS(=O)(=O)c2ccccc2Cl)c1 (stereo not drawn)	·	-3	-6	·	·
O=C(NCc1ccccc1)c1ccc(C(=O)NCc2ccccc2)cc1	·	4	3	·	·
CCOC(=O)Nc1ccc2c(CN3CCC(C(=O)OC)CC3)cc(=O)oc2c1	-1	1	-3	28	3
COc1cc(O)cc2cc3c(c(O)c12)C(=O)CC(C)(O)O3 (stereo not drawn)	6	4	20	0	37*
COc1ccc(CNC(=O)C2CCCN(S(=O)(=O)c3ccc(-n4cnnn4)cc3)C2)cc1 (stereo not drawn)	-16	-3	3	1	36*
COC(=O)CSc1nc2sc3c(c2c(=O)n1Cc1ccccc1)CCC(C(C)(C)C)C3 (stereo not drawn)	-1	·	·	0	·
CCn1cc([N+](=O)[O-])c(C(=O)Nc2ccc3c(c2)OCCO3)n1	-13	4	10	1	69*
CCN(CC)CCNC(=O)Cn1nc(C)c2c(C)n(-c3ccccc3)nc2c1=O	-6	·	·	·	·
CCCNC(=S)NC1CC2CCCC(C1)N2Cc1ccc(F)cc1 (stereo not drawn)	-21	0	-78	0	81*
COC(=O)c1cc(Cl)c(NC(=O)c2cc3ccccc3o2)cc1OC	-5	-1	-11	1	32*
COc1ccccc1N1CCN(C2CCCN(C(=O)c3oc(C)cc3C)C2)CC1 (stereo not drawn)	-25	-5	-42	-1	46*
COc1ccc(CN2C(=O)N(c3ccc(F)cc3)C(=O)C2CC(=O)Nc2cc(OC)cc(OC)c2)cc1 (stereo not drawn)	7	·	·	0	·
CC(C)OC(=O)c1cccnc1N1CCN(c2ccc(F)cc2)CC1	2	-3	-10	-2	33*
COC(=O)c1sc2nc3c(cc2c1N)C(=O)CC(C)(C)C3	2	-2	-28	0	16
CCOC(=O)N1CCC(NCCNC(=O)c2ccc(Cl)cc2)CC1	-26	0	-29	0	59*
COc1ccc(NC(=O)N2CCC(C(=O)c3ccc4c(c3)OCCO4)CC2)cc1	33*	-2	-4	-1	7
O=C(NC1CCCCC1)c1ccc(Cn2c(SCc3cccc(F)c3)nc3cccnc32)cc1	-15	·	·	-1	·
CN1CCC2CC1c1cc(-c3ccc(C(F)(F)F)cc3)ccc12 (stereo not drawn)	·	1	-10	·	·
